Source: PubChem BioAssay
RXFP1 antagonist = qHTS Assay for Antagonists of the Relaxin Receptor RXFP1; Relaxin receptor 1 (Homo sapiens), Q9HBX9; HEK293-RXFP1, relaxin-stimulated cAMP HTRF, 30 min; active compounds read low; activity change, negative = inhibition, % at 57.5 µM; hit rate 0.59% among 350,000;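 active = activity change of -60% or lower, but not beyond a set lower limit; inconclusive = change between -60% and -40%, or beyond the set limit; inactive = change above -40%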; note: % is set by controls: 0 for no effect and ±100 for the full control effect
Target sequence (Q9HBX9 whole entry, looked up): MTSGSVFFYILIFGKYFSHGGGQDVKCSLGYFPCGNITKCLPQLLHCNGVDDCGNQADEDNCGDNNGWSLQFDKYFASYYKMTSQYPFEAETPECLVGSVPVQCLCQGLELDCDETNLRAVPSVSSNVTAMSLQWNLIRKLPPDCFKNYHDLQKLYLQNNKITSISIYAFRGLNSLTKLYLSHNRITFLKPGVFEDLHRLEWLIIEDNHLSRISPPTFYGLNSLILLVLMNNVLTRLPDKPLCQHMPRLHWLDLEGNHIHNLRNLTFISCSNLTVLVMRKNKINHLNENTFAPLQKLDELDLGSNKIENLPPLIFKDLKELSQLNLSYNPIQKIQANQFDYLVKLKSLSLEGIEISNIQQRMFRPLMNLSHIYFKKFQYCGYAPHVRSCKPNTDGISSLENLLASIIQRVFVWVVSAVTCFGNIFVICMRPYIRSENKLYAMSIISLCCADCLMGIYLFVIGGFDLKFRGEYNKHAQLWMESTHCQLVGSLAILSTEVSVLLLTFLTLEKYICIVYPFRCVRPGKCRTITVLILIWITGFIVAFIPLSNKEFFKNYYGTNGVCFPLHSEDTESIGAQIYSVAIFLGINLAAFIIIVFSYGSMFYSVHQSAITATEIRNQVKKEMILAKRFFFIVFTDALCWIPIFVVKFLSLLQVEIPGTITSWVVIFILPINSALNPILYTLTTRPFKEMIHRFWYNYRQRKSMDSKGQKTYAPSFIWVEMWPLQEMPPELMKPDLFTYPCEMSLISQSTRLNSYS
gsp antag = qHTS for Antagonists of gsp, the Etiologic Mutation Responsible for Fibrous Dysplasia/McCune-Albright Syndrome: qHTS. gsp-mutant cells, cAMP HTRF, 30 min. AID 624288, 2012. Potency, µM (series often up to 76.9 µM), for the others: at the highest dose activity change, negative = inhibition, hits mostly inhibitors. hit rate 0.4% among 340,000; calls by dose curve; cell line not stated here;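 note: intracellular cAMP measured with PDE inhibitor Ro 20-1724 present during compound exposure; potency is the fitted concentration of half-maximal effect; % is set by controls: 0 for no effect and ±100 for the full control effect; nearly all actives have a fitted effect of over 65% in size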
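HTRF cAMP measurement after 30 min RT detection following 30 min, 37C compound treatment alongside […] (added as 300 uM solution) in G418-selected cells seeded at 2000/well and grown 16–24 h.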
TSHR antagonist = Antagonists of the Thyroid Stimulating Hormone Receptor: HTS campaign. Thyrotropin receptor (Homo sapiens), P16473. TSHR-expressing cells, TSH-stimulated cAMP HTRF, 2 h; active compounds read low. activity change, negative = inhibition, % at 11.5 µM. hit rate 0.2% among 330,000. AID 504810, 2011;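 active = activity change below a set negative limit, meaning inhibition stronger than a set level, cut at about -70% in these data; inconclusive = activity change between two set negative limits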; note: % is set by controls: 0 for no effect and ±100 for the full control effect
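Freshly harvested TSHR cells receive pin-tooled compound, then EC80 TSH at 4nM final. After 2 hours at 37 deg C, antibody in lysis buffer and cAMP-d2 are added; 30 minutes at ambient temperature precede the HTRF read.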
gsp ag = qHTS for Agonist of gsp, the Etiologic Mutation Responsible for Fibrous Dysplasia/McCune-Albright Syndrome: qHTS; gsp mutant cells, cAMP HTRF, 30 min; Potency, µM (doses to about 76.9 µM), for inactives: top-dose activation (cAMP increase), hits mostly activators; hit rate 0.13% among 340,000; active = well fitted activation curve with a large enough effect; inconclusive = small, poorly fitted or top-dose-only effect, or another doubt; inactive = no such curve, though single readings can be large or run the other way; cell line not stated here;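 note: phosphodiesterase inhibitor Ro 20-1724 added with compounds to block cAMP breakdown; potency is the fitted concentration of half-maximal effect; nearly all actives have a fitted effect of over 60% in size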
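Cells stably selected in G418 were plated at 2000/well, grown 16-24 hr, then given compounds in DMSO with the PDE inhibitor […] (300 uM solution added) for 30 min at 37C; cAMP was read by HTRF.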
RXFP1 agonist = qHTS Assay for Agonists of the Relaxin Receptor RXFP1; Potency, µM (top dose mostly 57.5 µM), for the others: top-dose activation, most hits filed as activators; HEK293T-RXFP1 cAMP TR-FRET, 30 min; response scale: percent of porcine relaxin response, buffer zero; AID 2676, 2010; hit rate 0.3% among 370,000; active = well fitted activation curve with a large enough effect; inconclusive = small, poorly fitted or top-dose-only effect; note: potency is the fitted concentration of half-maximal effect; % is set by controls: 0 for no effect and ±100 for the full control effect; nearly all actives have a fitted effect of over 60% in size
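HEK293 cells stably expressing RXFP1, treated 30 min at 37C with compounds plus PDE4 inhibitor Ro 20174; cAMP measured by HTRF TR-FRET. Normalized to buffer and 29 nM porcine relaxin; EC50 by Hill fit.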
* = called active by the depositor; ? = inconclusive; . = not tested or not shown; ! = a repeat was not active; [ ] = dose if it differs, or a comment. The list is not random: actives were taken first. Their share in the collection is about 1%.

SMILES	RXFP1 antagonist	gsp antag	TSHR antagonist	gsp ag	RXFP1 agonist
COc1ccc2c(c1)c1ncnc(N3CCN(Cc4ccc5c(c4)OCO5)CC3)c1n2C	.	.	-11	.	8%
CCn1c(=O)c([N+](=O)[O-])c(Cl)c2ccccc21	?	?	-79*	-3%	-1%
Cn1cccc1-c1cc(C(=O)N/N=C/c2ccccc2Cl)[nH]n1	-23	-26%	-8	-6%	1%
Cc1onc(-c2ccccc2)c1-c1csc(N/N=C/c2ccccc2Cl)n1	?	2%	-13	-2%	-1%
CCC(Oc1ccc(F)cc1)C(=O)Nc1nc2c(s1)CCCC2 (stereo not drawn)	-117*	.	.	.	1%
CC1=NNC(=O)/C1=C\c1cn(-c2ccccc2)nc1-c1ccc(F)cc1	-61*	-2%	-5	-9%[15.4 µM]	0%
COc1ccc(OCC(O)CN(CCO)CC(O)Cn2ccc3ccccc32)cc1 (stereo not drawn)	-64*	-4%	14	8%[15.4 µM]	1%
CC(=O)Nc1cccc(NC(=O)CSc2nnc3ccc(-c4ccccn4)nn23)c1	-17	-7%	0	27%	2%
Cc1oc(-c2ccc(C(=O)NC(C)c3ccccc3)cc2)nc1CS(=O)(=O)c1ccccc1 (stereo not drawn)	-11	.	.	.	1%
O=C(Nc1ccccc1N1CCOCC1)c1ccccc1NS(=O)(=O)c1ccc(F)cc1	?	-8%	0	5%[15.4 µM]	2%
O=C(CN1CCN(Cc2ccc3c(c2)OCO3)CC1)Nc1cc(S(=O)(=O)N2CCCC2)ccc1Cl	-7	-7%	-8	-17%[15.4 µM]	4%
COc1ccc(CCN2C(=O)C(O)=C(C(=O)c3ccco3)C2c2cccs2)cc1OC (stereo not drawn)	16	32%	56	18µM*	?
O=C1/C(=C/c2ccc(Br)cc2)Oc2cc(O)ccc21	2	-25%	-35	25%	8%
CC1=C(C(=O)Nc2ccccc2C)C(c2cccs2)n2nc(SCc3cc(C)ccc3C)nc2N1 (stereo not drawn)	-4	.	.	.	0%
Cc1ccc(CN(C)CC(=O)Nc2ccc3c(c2)CCC3)cc1	-64*	-5%	-2	26%	0%
COc1ccc(CNC(=O)CCCn2nc(C)n3ccnc3c2=O)cc1	9	5%	6	?	?
O=C(O)c1cc(-c2cccs2)nc2ccc(F)cc12	0	-18%	0	25µM*	?
O=C1C=CC2(O[C@H](c3ccccc3)[C@@H](c3ccccc3)O2)[C@H](Sc2ccccc2O)C1	-99*	-13%	.	-7%	.
CCOc1ccc(NC(=O)Cn2nnc(C(=O)NCc3ccc(OC)cc3)c2N)cc1	13	16%	-6	-12%	3%
Cc1ccc(Cl)cc1NC(=O)c1cc(-c2ccc3c(c2)OCCO3)on1	.	.	.	.	0%
O=C(CSc1cccc2cccnc12)N/N=C/c1ccc(O)cc1	-6	-11%	-78*	-36%	3%
Cc1ccc2nc(-c3ccccc3)cc(C(=O)N(C)CC(=O)Nc3ccccc3Br)c2c1	-75*	?	10	11%[15.4 µM]	0%
COc1ccc2cc(C=O)ccc2c1	-28	.	.	.	.
Cc1ccc(-c2nnc(SCC(=O)NC3CCCC3)nc2-c2ccc(C)cc2)cc1	-38	.	.	.	-1%
CCN(CCNC(=O)C1CCN(Cc2nc(-c3ccc(Cl)cc3)oc2C)CC1)c1ccccc1	-62*	1%	-3	1%	1%
SMILES	RXFP1 antagonist	gsp antag	TSHR antagonist	gsp ag	RXFP1 agonist
CCc1cc2cc3c(cc2nc1SCC(=O)Nc1nccs1)OCO3	9	25%	1	?	13µM*
Cc1cc(C(=O)COC(=O)c2ccc(O)cc2)c(C)n1-c1ccccc1F	-83*	9%	-15	10%[15.4 µM]	2%
Fc1cccc(Cl)c1CNCc1cccnc1	1	15%	-106*	-4%	1%
COc1cc(CC(=O)OCC(=O)Nc2cc([N+](=O)[O-])ccc2Cl)cc(OC)c1OC	-2	-15%	1	-17%	4%
COc1ccc(CNC(=O)c2ccc3c(=O)n(CCCN4CCCC4=O)c(=S)[nH]c3c2)cc1	-116*	-8%	-2	16%[15.4 µM]	6%
COc1ccc(-n2nc(C(=O)NCC(=O)NCCCN3CCN(C)CC3)c3ccccc3c2=O)cc1	1	15%	-100*	-7%[15.4 µM]	2%
O=C(CSCc1c(F)cccc1Cl)NCc1cccnc1	.	18%	38	-45%	0%
COC(=O)c1cc2c(cc1NC(=O)c1c(C)nn(-c3ccc(C)cc3)c1-n1cccc1)OCO2	12	.	.	.	-5%
Cc1c(F)cc2c(=O)c(C(=O)O)cn3c2c1CCC3C (stereo not drawn)	-7	.	.	.	.
CC(C)N1CCC2(CC1)N=C(c1ccc3c(c1)OCO3)CC(c1cc(Cl)ccc1O)N2 (stereo not drawn)	-67*	-7%	-18	33%	0%
O=C(CSc1nnc2scc(-c3ccc(Cl)cc3)n12)Nc1ccccc1F	-3	.	.	.	0%
CCOc1ccc(-n2cc(-c3ccccc3)c3c(=O)[nH]cnc32)cc1	-97*	?	-5	19%	0%
Cc1ccccc1OCC(=O)Nc1ccc2nc(SCC(=O)N3CCOCC3)sc2c1	?	.	.	.	3%
COc1ccc(NC(=O)CSc2nc(O)cc(=O)n2-c2ccc(OC)cc2)cc1	-78*	?	-13	?	2%
CCCN(C(=O)CCc1nc(-c2ccc(OC)cc2)no1)c1ccccc1F	.	.	.	.	3%
N#C/C(=C\c1cccs1)C(=O)c1ccccc1Cl	-61*	-1%	-12	-3%	0%
COc1ccc(CNC(=O)c2nc(S(=O)(=O)Cc3ccccc3)ncc2Cl)cc1	-119*!	?	-38	-12%	-3%
O=C1/C(=C/c2ccncc2)Oc2cc(OS(=O)(=O)c3ccccc3)ccc21	-82*	-9%	18	-1%	0%
CCNC(=S)N1CCN(c2nc(-c3ccc(F)cc3)cs2)CC1	-9	35µM*	-17	-16%	2%
COc1ccccc1NC(=O)C1=C(C)Nc2nc(SC)nn2C1c1ccccc1Cl (stereo not drawn)	.	.	.	.	0%
CC(C)c1nnc(NC(=O)c2nc(SCc3ccc(F)cc3)ncc2Cl)s1	.	.	.	.	-1%
Cc1ccc(-c2cc3ncc(C(=O)c4cc(Cl)c(C)cc4O)cn3n2)cc1	.	.	.	.	2%
CCCCC(O)(c1ccc(OC)cc1)C(CN1CCOCC1)c1ccccc1 (stereo not drawn)	-8	-5%	2	?	-2%
O=C(COc1ccccc1[N+](=O)[O-])OCC(=O)c1ccc(Br)s1	15	22%	20	10µM*	.
O=C(NCc1ccccc1)c1nc(S(=O)(=O)Cc2ccccc2)ncc1Cl	-113*!	-9%	-36	5%	0%
